Assay results: publication PMC7862700, “An all-to-all approach to the identification of sequence-specific readers for epigenetic DNA modifications on cytosine”

How the values were obtained:
Assay in all cases: DAPPL (digital affinity profiling via proximity ligation, sequencing); 10 mM Tris-HCl pH 7.5, 50 mM NaCl, 1 mM DTT, 4% glycerol, room temperature, 30 min; GST-TFs on glutathione beads, 16-mer random dsDNA library, 0.1% formaldehyde crosslink after washing; high values mean tight binding
FLI1 = target: T1, FLI1 (Homo sapiens, UniProt Q01543 1-452); settings: protein: recombinant; tags: N-terminal GST; dsDNA, one strand shown
T1 sequence: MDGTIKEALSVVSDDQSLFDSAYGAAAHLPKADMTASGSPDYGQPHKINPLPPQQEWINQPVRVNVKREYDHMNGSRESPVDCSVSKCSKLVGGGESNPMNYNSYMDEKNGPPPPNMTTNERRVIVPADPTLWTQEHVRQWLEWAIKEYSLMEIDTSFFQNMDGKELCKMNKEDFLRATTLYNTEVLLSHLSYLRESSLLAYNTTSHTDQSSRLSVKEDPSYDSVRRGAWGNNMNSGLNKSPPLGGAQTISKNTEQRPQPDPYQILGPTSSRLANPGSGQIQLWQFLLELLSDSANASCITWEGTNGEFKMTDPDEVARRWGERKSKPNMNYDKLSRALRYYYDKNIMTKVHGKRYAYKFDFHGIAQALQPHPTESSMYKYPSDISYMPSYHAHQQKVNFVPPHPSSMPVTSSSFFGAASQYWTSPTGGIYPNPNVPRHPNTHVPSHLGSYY
How it was run: (§1)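 Human transcription factors fused to GST were expressed in yeast, captured on glutathione beads, given DNA barcodes and pooled with a GST-only negative control. Pools were incubated with 200 nmole of a 16-mer random double-stranded DNA library in Tris/NaCl/DTT/glycerol buffer at room temperature for 30 min. They were then washed, crosslinked with 0.1% formaldehyde, proximity-ligated (BsaI/T4 ligase, 1 h, 37 °C), PCR-amplified and sequenced on an Illumina NextSeq500. Binding signal is each 6-mer's read frequency for a factor divided by its frequency for the GST control.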

ELK1 = target: T2, ELK1 (Homo sapiens, UniProt P19419 1-428); settings: protein: recombinant; tags: N-terminal GST; dsDNA, one strand shown
T2 sequence: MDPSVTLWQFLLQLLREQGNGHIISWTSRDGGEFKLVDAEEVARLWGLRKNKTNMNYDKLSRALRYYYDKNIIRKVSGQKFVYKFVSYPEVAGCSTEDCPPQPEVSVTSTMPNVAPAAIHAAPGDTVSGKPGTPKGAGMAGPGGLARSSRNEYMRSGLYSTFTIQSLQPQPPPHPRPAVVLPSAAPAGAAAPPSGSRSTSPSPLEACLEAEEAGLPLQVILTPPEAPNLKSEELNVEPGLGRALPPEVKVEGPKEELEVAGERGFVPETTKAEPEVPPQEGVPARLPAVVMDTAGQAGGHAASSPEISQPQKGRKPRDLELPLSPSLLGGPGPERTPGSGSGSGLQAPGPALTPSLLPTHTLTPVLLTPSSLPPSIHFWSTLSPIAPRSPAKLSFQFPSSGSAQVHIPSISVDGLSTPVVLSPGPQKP
How it was run: as §1

GABPA = target: T3, GABPA (Homo sapiens, UniProt Q06546 1-454); settings: protein: recombinant; tags: N-terminal GST; dsDNA, one strand shown
T3 sequence: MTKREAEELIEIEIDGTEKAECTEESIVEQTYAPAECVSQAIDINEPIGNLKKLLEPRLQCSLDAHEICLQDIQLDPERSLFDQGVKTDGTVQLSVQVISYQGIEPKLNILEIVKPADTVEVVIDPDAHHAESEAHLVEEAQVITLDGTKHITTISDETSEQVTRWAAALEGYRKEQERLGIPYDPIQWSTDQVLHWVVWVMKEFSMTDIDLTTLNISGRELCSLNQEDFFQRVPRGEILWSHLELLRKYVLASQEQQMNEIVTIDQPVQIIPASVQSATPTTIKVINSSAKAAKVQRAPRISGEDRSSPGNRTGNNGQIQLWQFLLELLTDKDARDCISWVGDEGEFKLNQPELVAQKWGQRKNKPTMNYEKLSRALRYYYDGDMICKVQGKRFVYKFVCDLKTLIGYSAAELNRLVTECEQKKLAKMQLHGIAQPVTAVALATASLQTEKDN
How it was run: as §1

ERG = target: T4, ERG (Homo sapiens, UniProt P11308 1-479); settings: protein: recombinant; tags: N-terminal GST; dsDNA, one strand shown
T4 sequence: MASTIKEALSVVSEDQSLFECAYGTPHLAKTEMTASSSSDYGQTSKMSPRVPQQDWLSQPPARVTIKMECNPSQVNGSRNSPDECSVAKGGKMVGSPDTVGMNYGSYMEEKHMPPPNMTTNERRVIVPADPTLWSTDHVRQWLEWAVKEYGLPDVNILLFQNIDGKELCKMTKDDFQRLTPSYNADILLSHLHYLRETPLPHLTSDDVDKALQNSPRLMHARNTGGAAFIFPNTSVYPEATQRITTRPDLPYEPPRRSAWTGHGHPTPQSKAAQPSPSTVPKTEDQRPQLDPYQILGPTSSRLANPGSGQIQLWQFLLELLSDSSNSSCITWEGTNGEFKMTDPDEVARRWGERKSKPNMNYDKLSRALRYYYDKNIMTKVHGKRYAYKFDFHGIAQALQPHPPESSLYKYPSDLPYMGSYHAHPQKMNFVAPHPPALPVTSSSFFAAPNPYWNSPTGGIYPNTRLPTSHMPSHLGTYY
How it was run: as §1

ELF1 = ELF1 (Homo sapiens, UniProt P32519 1-619); settings: protein: recombinant; tags: N-terminal GST; dsDNA, one strand shown
How it was run: as §1

EHF = target: T5, EHF (Homo sapiens, UniProt Q9NZC4 1-300); settings: protein: recombinant; tags: N-terminal GST; dsDNA, one strand shown
T5 sequence: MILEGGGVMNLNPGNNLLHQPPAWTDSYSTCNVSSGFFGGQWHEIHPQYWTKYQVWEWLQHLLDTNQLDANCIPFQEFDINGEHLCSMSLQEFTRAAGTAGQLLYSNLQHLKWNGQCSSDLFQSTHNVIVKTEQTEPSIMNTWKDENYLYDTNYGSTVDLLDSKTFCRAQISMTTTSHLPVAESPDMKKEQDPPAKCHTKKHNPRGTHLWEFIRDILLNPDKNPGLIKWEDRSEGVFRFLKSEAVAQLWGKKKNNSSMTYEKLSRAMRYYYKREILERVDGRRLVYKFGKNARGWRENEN
How it was run: as §1

SPI1 = SPI1 (Homo sapiens, UniProt P17947 1-270); settings: protein: recombinant; tags: N-terminal GST; dsDNA, one strand shown
How it was run: as §1

SPIB = SPIB (Homo sapiens, UniProt Q01892 1-262); settings: protein: recombinant; tags: N-terminal GST; dsDNA, one strand shown
How it was run: as §1

ELK3 = target: T6, ELK3 (Homo sapiens, UniProt P41970 1-407); settings: protein: recombinant; tags: N-terminal GST; dsDNA, one strand shown
T6 sequence: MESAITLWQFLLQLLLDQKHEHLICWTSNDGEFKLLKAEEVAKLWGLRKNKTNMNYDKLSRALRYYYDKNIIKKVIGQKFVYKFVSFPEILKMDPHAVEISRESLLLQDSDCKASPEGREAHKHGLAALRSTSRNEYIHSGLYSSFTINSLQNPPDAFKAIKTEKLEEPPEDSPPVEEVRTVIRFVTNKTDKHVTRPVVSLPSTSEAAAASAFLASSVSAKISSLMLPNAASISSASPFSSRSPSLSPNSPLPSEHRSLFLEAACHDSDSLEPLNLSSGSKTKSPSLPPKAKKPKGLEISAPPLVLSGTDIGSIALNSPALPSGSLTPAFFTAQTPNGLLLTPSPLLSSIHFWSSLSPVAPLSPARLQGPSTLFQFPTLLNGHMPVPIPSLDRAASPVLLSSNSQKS
How it was run: as §1

FEV = target: T7, FEV (Homo sapiens, UniProt Q99581 1-238); settings: protein: recombinant; tags: N-terminal GST; dsDNA, one strand shown
T7 sequence: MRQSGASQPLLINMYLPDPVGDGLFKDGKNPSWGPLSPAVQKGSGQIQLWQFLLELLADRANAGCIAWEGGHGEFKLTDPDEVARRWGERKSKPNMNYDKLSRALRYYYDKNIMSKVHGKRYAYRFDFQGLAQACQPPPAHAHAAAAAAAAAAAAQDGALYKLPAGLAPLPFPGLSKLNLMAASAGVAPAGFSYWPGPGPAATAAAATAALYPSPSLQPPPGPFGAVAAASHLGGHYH
How it was run: as §1

ETV5 = ETV5 (Homo sapiens, UniProt P41161 1-510); settings: protein: recombinant; tags: N-terminal GST; dsDNA, one strand shown
How it was run: as §1

HSF1 = HSF1 (Homo sapiens, UniProt Q00613 1-529); settings: protein: recombinant; tags: N-terminal GST; chain copies: 3; dsDNA, one strand shown
How it was run: as §1

SPIC = target: T8, SPIC (Homo sapiens, UniProt Q8N5J4 1-248); settings: protein: recombinant; tags: N-terminal GST; dsDNA, one strand shown
T8 sequence: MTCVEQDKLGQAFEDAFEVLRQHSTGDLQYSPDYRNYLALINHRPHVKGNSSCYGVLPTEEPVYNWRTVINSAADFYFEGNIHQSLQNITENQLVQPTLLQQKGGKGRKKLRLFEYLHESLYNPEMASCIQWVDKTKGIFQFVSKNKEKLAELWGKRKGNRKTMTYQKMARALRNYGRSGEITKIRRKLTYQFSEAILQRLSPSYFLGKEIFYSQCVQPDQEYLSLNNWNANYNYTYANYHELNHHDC
How it was run: as §1

ELF4 = ELF4 (Homo sapiens, UniProt Q99607 1-663); settings: protein: recombinant; tags: N-terminal GST; dsDNA, one strand shown
How it was run: as §1

ELK4 = target: T9, ELK4 (Homo sapiens, UniProt P28324-2 1-405); settings: protein: recombinant; tags: N-terminal GST; dsDNA, one strand shown
T9 sequence: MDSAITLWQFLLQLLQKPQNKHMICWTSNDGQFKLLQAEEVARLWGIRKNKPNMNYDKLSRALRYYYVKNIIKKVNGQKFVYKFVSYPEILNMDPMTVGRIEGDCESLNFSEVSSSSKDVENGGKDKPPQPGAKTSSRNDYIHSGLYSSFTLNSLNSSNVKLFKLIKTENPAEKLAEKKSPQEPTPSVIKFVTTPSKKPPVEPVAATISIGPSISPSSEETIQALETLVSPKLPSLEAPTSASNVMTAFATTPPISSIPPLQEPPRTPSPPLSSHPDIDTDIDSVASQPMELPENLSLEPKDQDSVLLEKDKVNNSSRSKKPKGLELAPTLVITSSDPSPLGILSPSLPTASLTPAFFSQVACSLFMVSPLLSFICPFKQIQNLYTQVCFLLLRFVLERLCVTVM
How it was run: as §1

ETV2 = target: T10, ETV2 (Homo sapiens, UniProt O00321 1-342); settings: protein: recombinant; tags: N-terminal GST; dsDNA, one strand shown
T10 sequence: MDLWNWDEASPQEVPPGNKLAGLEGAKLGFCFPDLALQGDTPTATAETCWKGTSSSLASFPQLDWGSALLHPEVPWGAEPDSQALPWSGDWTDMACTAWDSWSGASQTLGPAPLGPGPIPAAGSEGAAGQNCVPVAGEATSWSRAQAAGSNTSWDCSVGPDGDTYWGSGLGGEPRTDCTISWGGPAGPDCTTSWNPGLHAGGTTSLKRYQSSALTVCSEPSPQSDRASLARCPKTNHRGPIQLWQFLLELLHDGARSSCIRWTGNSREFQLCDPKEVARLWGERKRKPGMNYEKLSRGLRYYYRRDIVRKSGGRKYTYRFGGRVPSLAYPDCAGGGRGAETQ
How it was run: as §1

ELF3 = target: T11, ELF3 (Homo sapiens, UniProt P78545 1-371); settings: protein: recombinant; tags: N-terminal GST; dsDNA, one strand shown
T11 sequence: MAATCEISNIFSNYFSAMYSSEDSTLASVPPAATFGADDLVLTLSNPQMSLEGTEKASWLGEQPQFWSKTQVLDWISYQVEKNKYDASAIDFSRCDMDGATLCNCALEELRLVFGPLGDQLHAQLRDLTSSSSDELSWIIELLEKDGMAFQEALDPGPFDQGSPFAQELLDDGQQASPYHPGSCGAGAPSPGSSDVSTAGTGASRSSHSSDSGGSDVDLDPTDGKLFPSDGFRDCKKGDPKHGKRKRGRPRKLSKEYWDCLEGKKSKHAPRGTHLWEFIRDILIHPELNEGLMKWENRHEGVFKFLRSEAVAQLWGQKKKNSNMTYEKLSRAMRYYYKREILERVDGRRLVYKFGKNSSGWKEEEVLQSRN
How it was run: as §1

CRX = CRX (Homo sapiens, UniProt O43186 1-299); settings: protein: recombinant; tags: N-terminal GST; dsDNA, one strand shown
How it was run: as §1

ETV1 = ETV1 (Homo sapiens, UniProt P50549 1-477); settings: protein: recombinant; tags: N-terminal GST; dsDNA, one strand shown
How it was run: as §1

Sequence of ETV5 (P41161 whole entry): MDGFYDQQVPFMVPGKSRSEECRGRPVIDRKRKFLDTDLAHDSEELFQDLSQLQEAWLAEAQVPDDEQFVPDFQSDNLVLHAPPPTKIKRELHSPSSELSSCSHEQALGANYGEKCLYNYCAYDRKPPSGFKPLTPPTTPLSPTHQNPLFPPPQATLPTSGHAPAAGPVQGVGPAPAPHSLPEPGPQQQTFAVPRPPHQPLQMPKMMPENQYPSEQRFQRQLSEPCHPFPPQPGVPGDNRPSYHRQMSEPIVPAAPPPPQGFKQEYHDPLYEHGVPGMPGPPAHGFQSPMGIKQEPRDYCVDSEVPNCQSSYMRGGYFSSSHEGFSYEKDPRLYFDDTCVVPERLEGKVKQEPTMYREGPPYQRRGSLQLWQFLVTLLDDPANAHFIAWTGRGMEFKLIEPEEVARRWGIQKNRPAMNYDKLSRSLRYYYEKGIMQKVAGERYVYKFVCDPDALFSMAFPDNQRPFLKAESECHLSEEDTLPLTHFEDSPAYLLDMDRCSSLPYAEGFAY
Sequence of HSF1 (Q00613 whole entry): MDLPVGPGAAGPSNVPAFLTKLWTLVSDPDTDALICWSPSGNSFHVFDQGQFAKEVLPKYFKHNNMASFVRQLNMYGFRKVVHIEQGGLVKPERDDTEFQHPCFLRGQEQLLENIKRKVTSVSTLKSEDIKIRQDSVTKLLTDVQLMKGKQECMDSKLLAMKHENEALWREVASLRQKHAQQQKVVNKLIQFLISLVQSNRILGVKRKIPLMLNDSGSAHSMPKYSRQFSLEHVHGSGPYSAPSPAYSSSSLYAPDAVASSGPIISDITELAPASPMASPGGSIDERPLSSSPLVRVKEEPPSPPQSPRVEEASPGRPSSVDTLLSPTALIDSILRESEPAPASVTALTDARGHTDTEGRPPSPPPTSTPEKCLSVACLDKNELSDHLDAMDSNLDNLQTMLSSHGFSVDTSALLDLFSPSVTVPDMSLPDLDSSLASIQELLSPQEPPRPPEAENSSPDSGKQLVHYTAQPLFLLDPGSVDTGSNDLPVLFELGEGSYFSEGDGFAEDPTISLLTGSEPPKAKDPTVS
Sequence of ETV1 (P50549 whole entry): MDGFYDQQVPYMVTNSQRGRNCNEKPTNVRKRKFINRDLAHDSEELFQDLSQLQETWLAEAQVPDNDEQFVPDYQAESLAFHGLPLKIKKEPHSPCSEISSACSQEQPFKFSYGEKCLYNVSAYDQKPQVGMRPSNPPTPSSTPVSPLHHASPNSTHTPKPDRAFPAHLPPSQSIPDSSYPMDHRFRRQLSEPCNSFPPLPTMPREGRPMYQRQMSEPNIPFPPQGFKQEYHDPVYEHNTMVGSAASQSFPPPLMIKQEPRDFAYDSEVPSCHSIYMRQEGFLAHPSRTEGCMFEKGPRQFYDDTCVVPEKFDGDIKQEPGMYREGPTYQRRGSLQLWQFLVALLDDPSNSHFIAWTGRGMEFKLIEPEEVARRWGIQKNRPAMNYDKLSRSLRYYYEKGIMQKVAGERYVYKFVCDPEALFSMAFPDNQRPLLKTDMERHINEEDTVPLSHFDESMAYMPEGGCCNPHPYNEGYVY
Sequence of ELF1 (P32519 whole entry): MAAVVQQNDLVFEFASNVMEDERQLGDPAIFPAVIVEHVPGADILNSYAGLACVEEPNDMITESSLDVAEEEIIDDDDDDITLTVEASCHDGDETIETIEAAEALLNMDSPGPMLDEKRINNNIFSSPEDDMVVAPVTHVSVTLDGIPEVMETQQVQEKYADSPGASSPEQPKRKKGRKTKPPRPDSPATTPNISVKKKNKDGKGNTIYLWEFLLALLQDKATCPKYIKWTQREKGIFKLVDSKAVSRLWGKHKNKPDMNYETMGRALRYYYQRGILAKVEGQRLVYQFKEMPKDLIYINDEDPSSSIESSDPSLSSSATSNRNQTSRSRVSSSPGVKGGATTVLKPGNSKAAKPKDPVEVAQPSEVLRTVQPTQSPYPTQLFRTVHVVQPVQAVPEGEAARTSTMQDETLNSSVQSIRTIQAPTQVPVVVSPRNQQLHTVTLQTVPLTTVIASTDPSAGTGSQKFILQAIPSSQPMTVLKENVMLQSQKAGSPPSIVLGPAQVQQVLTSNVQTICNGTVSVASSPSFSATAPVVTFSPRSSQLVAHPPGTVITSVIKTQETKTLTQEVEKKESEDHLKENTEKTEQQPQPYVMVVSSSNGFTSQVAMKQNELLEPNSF
Sequence of ELF4 (Q99607 whole entry): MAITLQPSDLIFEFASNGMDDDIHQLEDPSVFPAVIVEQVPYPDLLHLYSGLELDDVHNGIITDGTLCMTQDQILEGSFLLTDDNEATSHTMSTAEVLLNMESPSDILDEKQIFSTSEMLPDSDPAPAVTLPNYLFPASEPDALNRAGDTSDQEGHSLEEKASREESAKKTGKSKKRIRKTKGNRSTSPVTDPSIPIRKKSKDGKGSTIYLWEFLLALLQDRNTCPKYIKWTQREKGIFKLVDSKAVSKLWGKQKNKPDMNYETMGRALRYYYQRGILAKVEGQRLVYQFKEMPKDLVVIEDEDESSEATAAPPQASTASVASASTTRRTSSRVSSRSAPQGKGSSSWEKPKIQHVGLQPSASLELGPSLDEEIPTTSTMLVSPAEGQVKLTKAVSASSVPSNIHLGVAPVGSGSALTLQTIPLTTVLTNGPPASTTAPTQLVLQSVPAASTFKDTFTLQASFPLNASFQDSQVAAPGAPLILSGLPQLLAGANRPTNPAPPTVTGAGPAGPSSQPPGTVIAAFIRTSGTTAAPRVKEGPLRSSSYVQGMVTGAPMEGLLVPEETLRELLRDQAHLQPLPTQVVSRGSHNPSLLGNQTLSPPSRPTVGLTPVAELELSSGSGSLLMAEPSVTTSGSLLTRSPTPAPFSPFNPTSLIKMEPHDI
Sequence of SPIB (Q01892 whole entry): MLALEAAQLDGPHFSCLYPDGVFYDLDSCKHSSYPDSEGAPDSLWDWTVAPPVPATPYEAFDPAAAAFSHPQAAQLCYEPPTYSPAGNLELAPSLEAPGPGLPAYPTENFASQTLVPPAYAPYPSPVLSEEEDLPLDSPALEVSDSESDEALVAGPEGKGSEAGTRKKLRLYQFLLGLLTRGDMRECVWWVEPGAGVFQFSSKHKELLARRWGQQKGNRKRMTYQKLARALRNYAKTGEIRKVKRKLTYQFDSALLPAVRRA
Sequence of CRX (O43186 whole entry): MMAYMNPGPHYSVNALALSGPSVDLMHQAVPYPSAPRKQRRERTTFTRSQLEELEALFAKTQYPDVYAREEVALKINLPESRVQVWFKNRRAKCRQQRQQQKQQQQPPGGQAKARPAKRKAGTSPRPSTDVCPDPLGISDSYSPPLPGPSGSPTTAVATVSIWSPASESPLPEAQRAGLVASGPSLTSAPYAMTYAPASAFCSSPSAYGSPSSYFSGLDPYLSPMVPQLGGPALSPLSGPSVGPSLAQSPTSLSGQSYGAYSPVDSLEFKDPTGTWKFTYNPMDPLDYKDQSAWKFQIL

TCGACT
binding signal (FLI1): 1.33 fold enrichment (6-mer frequency, TF over GST control) | binding signal (ELK1): 1.34 fold enrichment (6-mer frequency, TF over GST control) | binding signal (GABPA): 1.3 fold enrichment (6-mer frequency, TF over GST control) | binding signal (ERG): 1.35 fold enrichment (6-mer frequency, TF over GST control) | binding signal (ELF1): 1.43 fold enrichment (6-mer frequency, TF over GST control) | binding signal (EHF): 1.39 fold enrichment (6-mer frequency, TF over GST control) | binding signal (SPI1): 1.42 fold enrichment (6-mer frequency, TF over GST control) | binding signal (SPIB): 1.39 fold enrichment (6-mer frequency, TF over GST control) | binding signal (ELK3): 1.47 fold enrichment (6-mer frequency, TF over GST control) | binding signal (FEV): 1.42 fold enrichment (6-mer frequency, TF over GST control) | binding signal (ETV5): 1.35 fold enrichment (6-mer frequency, TF over GST control) | binding signal (HSF1): 1.57 fold enrichment (6-mer frequency, TF over GST control) | binding signal (SPIC): 1.41 fold enrichment (6-mer frequency, TF over GST control) | binding signal (ELF4): 1.51 fold enrichment (6-mer frequency, TF over GST control) | binding signal (ELK4): 1.52 fold enrichment (6-mer frequency, TF over GST control) | binding signal (ETV2): 1.33 fold enrichment (6-mer frequency, TF over GST control) | binding signal (ELF3): 1.49 fold enrichment (6-mer frequency, TF over GST control) | binding signal (CRX): 1.36 fold enrichment (6-mer frequency, TF over GST control) | binding signal (ETV1): 1.38 fold enrichment (6-mer frequency, TF over GST control)
